SUMO HTRF inh: inhibitors of human SUMOylation (UBC9); AID 2006; 0.36% of 290,000 active; HTRF SUMOylation assay, SAE1/SAE2 + UBC9, in vitro; inhibition, % at 35 µM; P63279; in the data active = inhibition above about 50%, passing the limit was not always enough
PERK inh: inhibitors of human PERK kinase. CHO PERK-DD fusion, SEAP luminescence translation reporter. inhibition, % at 5.6 µM. 0.17% of 220,000 active;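 active = inhibition above the mean inhibition of all tested compounds plus 3 SD, set separately per screening campaign, cut at about 2.9% in these data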;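 note: PERK kinase domain activated by AP20187 dimerizer at 100 nM; 0% = DMSO with dimerizer and 100% = rapamycin at 8.4 µM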
p97 inhibitor: blocks human p97 ATPase activity. P55072. recombinant p97 ATPase, Kinase-Glo ATP luminescence, 3 h. inhibition, % at 8 µM. 0.42% of 220,000 active. AID 1481; in the data active = inhibition above about 15%;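 note: 0% = DMSO vehicle and 100% = wells lacking enzyme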
DTT redox prof: compounds producing H2O2 with reducing agent – biochemical, NIH compound library profiling, artefact control for MLSCN library redox annotation, primary screen; 0.03% of 200,000 active; DTT-dependent redox cycling H2O2, phenol red/HRP absorbance; 100% = 100 µM peroxide control, 0% = buffer; activation, % at 10 µM;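 active = activation of at least 50% relative to the plate's high and low controls in the primary single-dose screen; inactive = activation below 50%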;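 note: compound incubated with DTT at 0.8 mM final as the reducing agent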
* marks the source's active call; other numbers are inactive results; nt = no result shown. Most compounds without a hit are left out; they make up all but 0.69% or so of the library.

SMILES	SUMO HTRF inh	PERK inh	p97 inhibitor	DTT redox prof
COc1ccc(-c2[nH]ncc2CN(C)CC2CCCCO2)cc1F (stereo not given)	18.8	0.4	1.8	-0.7
COc1cccc(NS(=O)(=O)c2ccc3c(c2)C2C=CCC2C(c2ccc(C(=O)O)cc2)N3)c1 (stereo not given)	nt	0.8	14.7*	0.3
COc1ccc2oc(=O)c(C(=O)NCc3ccco3)cc2c1	51.8*	0.5	1.4	-1.6
O=C(Nc1ccc2nc3ccccc3nc2c1)c1ccc(Br)cc1	57.4*	1.3	7.4	0.2
CCC(=O)NCCc1nc2cc(NC(=O)c3cccc([N+](=O)[O-])c3)ccc2n1C	-3.2	nt	nt	nt
Cc1cc(NC(=O)CSc2nc3cc(C(=O)NCCCOC(C)C)ccc3c(=O)n2Cc2ccco2)no1	50.5*	0.1	1.0	-0.6
Nc1nc(Cl)nc2c1ncn2[C@@H]1O[C@H](CO)[C@@H](O)[C@H]1O	1.4	5.6*	-2.5	-0.5
CCc1nnc(NC(=O)c2cc(-c3ccco3)nc3ccccc23)s1	67.0*	-0.2	1.0	-0.3
Cc1ccccc1Nc1cccc2nonc12	91.8*	0.8	-4.2	-0.8
CC1CCN(Cc2cc(=O)oc3cc(O)c(Cl)cc23)CC1	55.2*	nt	nt	nt
Cc1ccc(NC(=O)CN2C(=O)N/C(=C/c3cc(C)n(-c4ccc(C(=O)O)cc4)c3C)C2=O)cc1	5.3	1.1	6.8	-1.1
Cc1onc(-c2ccccc2)c1C(=O)NC(=S)NNC(=O)c1cc(-c2ccc(F)cc2)n[nH]1	-105.6	0.0	11.7	nt
CC(Nc1ncnc2sccc12)c1ccccc1 (stereo not given)	17.1	nt	nt	nt
Cc1[nH]c(=S)[nH]c(=O)c1CCOc1ccccc1	4.7	3.1*	5.7	0.1
CC(=O)c1ccc(N/N=C2/CCCNC2=O)cc1	-13.2	4.0*	-3.5	nt
CCOc1ccc(NC(=O)CC2C(=O)NCCN2C(=O)c2ccc(Cl)cc2)cc1 (stereo not given)	6.3	0.8	-1.6	-1.1
CN(CCC(=O)Nc1ccc(Cl)cc1)Cc1ccccc1	-2.5	nt	nt	nt
CCc1ccc(/C=N/N2CCN(c3ccccn3)CC2)cc1	4.9	-0.2	1.0	nt
CN(C(=S)NC(=O)c1ccc(Cl)cc1)C1CCCCC1	39.2	nt	nt	nt
O=C(O)c1cc(S(=O)(=O)Nc2cccc3ccccc23)c(Cl)cc1Cl	13.7	nt	nt	nt
COC(=O)CC1COc2ccccc2N1C(=O)c1cc(OC)c(OC)c(OC)c1 (stereo not given)	9.3	nt	nt	nt
O=C(Nc1cccc(-n2cnnn2)c1)c1ccc(Cl)cc1Cl	3.7	nt	nt	nt
COc1cccc(C(C[N+](=O)[O-])c2c(C)[nH]n(-c3ccccc3)c2=O)c1 (stereo not given)	96.7*	nt	nt	nt
COc1ccccc1NC(=O)COc1ccc(/C=N/NC(=O)CSCc2ccc(Cl)cc2)cc1	-20.5	3.3*	1.4	-11.6
CN(Cc1ccccc1)C(=O)CSc1nc2ccccc2c(=O)n1Cc1ccco1	17.5	-0.8	7.2	-0.9
SMILES	SUMO HTRF inh	PERK inh	p97 inhibitor	DTT redox prof
Cc1ccnc(NC(=S)N2CCN(c3cccc(C(F)(F)F)c3)CC2)c1	20.8	nt	nt	nt
Cc1cccc(C)c1NC(=O)CSc1nnc(-c2ccco2)c(-c2ccco2)n1	44.1	-0.1	-0.2	0.8
CCOc1ccc(NC(=O)CCNC(=O)Cn2ccc3ccccc3c2=O)cc1	-0.4	nt	nt	nt
CC(=O)Nc1ccc(S(=O)(=O)NCC(=O)OCC(=O)NC23CC4CC(CC(C4)C2)C3)cc1	9.5	0.3	1.3	0.1
Cc1nc(-c2c(C(F)(F)F)noc2-c2ccc(O)cc2O)cs1	-16.1	1.1	-0.6	2.2
CCc1nnc(NC(=O)C2CCCCC2)s1	9.3	-0.4	-2.8	1.5
Cc1ccc(C)c(NC(=O)/C(C#N)=C/c2cn(CC(=O)NCc3ccco3)c3ccccc23)c1	53.7*	-0.2	-10.3	0.8
O=[N+]([O-])c1ccccc1-c1ccc(/C=N/n2cnnc2)o1	8.7	0.4	1.5	-7.7
O=C(Nc1nnc(-c2ccccc2SCc2ccccc2F)s1)Nc1ccccc1F	52.4*	1.0	1.7	-0.5
COc1cccc(NC(=O)c2ccc(N3C(=O)C4CC=C(C)CC4C3=O)cc2)c1 (stereo not given)	-5.4	nt	nt	nt
Cc1ccc(NC(=O)/C(C#N)=C/c2cn(CC(=O)NCc3ccco3)c3ccccc23)cc1C	62.4*	0.2	6.0	-0.6
CCC(Sc1nc(C)cc(=O)[nH]1)C(=O)Nc1ccc(Cl)cn1 (stereo not given)	-0.3	0.4	14.9*	-0.8
COc1ccc(Cn2cnc([N+](=O)[O-])c2)cc1[N+](=O)[O-]	5.3	3.1*	10.2	nt
O=C(Nc1ccc2oc(-c3ccc4ccccc4c3)nc2c1)c1ccc2c(c1)OCCO2	54.8*	-0.2	-1.1	-6.7
CCOC(=O)C1CCN(C(=O)CCC(=O)NNc2nc3ccccc3c3nc(C)nn23)CC1	5.8	nt	nt	nt
CCCCCCC#Cc1cncc(C(=O)NNC(=O)Nc2cc(Cl)cc(Cl)c2)c1	62.4*	1.5	8.6	nt
Cc1cc(C)cc(OCCNC(=O)C2CCN(S(=O)(=O)c3ccccc3)CC2)c1	-0.8	nt	nt	nt
Cc1nn(-c2ccccc2)c(Cl)c1/C=N/Nc1ccc(S(=O)(=O)Nc2ccccc2C(=O)O)cc1[N+](=O)[O-]	62.3*	0.0	-14.7	0.3
O=C(Nc1nc(-c2ccco2)c(-c2ccco2)s1)C1CC(=O)N(c2ccc3c(c2)OCCO3)C1 (stereo not given)	82.9*	1.0	12.3	-2.4
COc1cc(/C=C2/S/C(=N/S(=O)(=O)Cc3ccccc3)NC2=O)c([N+](=O)[O-])cc1OC	24.7	3.0*	2.1	nt
COc1ccc(-c2[nH]ncc2CN(C)CCN2CCOCC2)cc1F	1.5	3.0*	3.1	-1.6
COc1ccc(-c2cc(C(F)(F)F)n3ncc(C(=O)NCc4ccco4)c3n2)cc1	63.7*	-1.2	-0.1	-0.8
O=c1[nH]cc(N=Cc2cc(Cl)cc(Cl)c2O)c(=O)[nH]1	56.7*	nt	nt	nt
Cc1cc(C)cc(OCC(O)Cn2nc(C)cc2C)c1 (stereo not given)	-16.4	nt	nt	nt
Oc1cccc(Nc2nc(O)c(/C=C3\C=Nc4ccccc43)s2)c1	2.0	-0.9	32.1*	nt
SMILES	SUMO HTRF inh	PERK inh	p97 inhibitor	DTT redox prof
CC(=O)c1cccc(OCC(O)CNCCOc2ccc(C)cc2)c1 (stereo not given)	3.2	nt	nt	nt
O=[N+]([O-])c1ccc(N/N=C/c2cccc(O)c2O)c(S(=O)(=O)N2CCOCC2)c1	50.9*	0.0	3.2	1.1
CNC(=O)Cn1ncc2c(C)n(Cc3ccc(C)cc3)c(C)c2c1=O	3.0	0.5	3.1	-0.7
COc1cccc(CNC(=O)CCC2CCCN(C(=O)CCn3cncn3)C2)c1 (stereo not given)	7.4	0.4	7.0	-2.0
COc1ccc(OC)c2sc(NC(=O)CCSc3ccccc3)nc12	-13.0	0.7	4.8	-0.7
CCN1/C(=C/C=C/c2oc3ccc4ccccc4c3[n+]2CC)Oc2ccc3ccccc3c21	89.9*	-0.6	3.7	0.6
CCOC(=O)C1=C(Nc2ccccc2)OCC1=O	7.0	1.2	2.9	2.0
Cn1c(-c2ccc(C=O)s2)nc2ccccc21	56.2*	0.2	1.8	0.6
O=C(N/N=C/c1cccc(F)c1)c1cc(-c2ccco2)nc2ccccc12	79.2*	-0.1	0.1	1.5
O=C(O)c1ccc(-c2nc(-c3ccccc3)c(-c3cccs3)[nH]2)cc1	29.5	4.3*	6.0	nt

Source: PubChem
